Consider 15 compounds from PubChem BioAssay (NCI).

Some test systems named below: NCI-H23 lung; NCI-H226 lung; NCI-H322M lung; HOP-62 NSCLC; NCI-H460 lung; NCI-H522 lung; A549/ATCC NSCLC; 786-0 renal; COLO 205 colon.
Holding throughout (assay): NCI-60 one-dose screen, 48 h (100 = growth as untreated, 0 = no growth, -100 = all killed)
Settings in all cases: 10 µM unless noted

Compounds without any hit were thinned out: in the full panel of roughly 83,000, 20% have a hit.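 Cell lines were cultured in 96-well plates, exposed to a single compound concentration, and assessed for percent growth 48 hours later.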 Unmarked numbers belong to inactive results. The source made the active and inactive calls. How the source made its calls: active means growth percent below 10; inactive means the rest.

For the compound `Cc1cccc(N=NC(=S)NNc2cccc(C)c2)c1`, the growth in the experiment on NCI-H23 lung was 102%; in the experiment on NCI-H226 lung, 101%; in the experiment on NCI-H322M lung, 101%; in the experiment on HOP-62 NSCLC, 101%; in the experiment with NCI-H460 lung, 112%; with NCI-H522 lung it was 95.4%. Also, the figures for the growth in the experiment with A549/ATCC NSCLC, with 786-0 renal and in the experiment on COLO 205 colon were 105%, 111% and 116%, respectively.

Consider `NS(=O)(=O)c1ccc(CCn2c(SCC(=O)N/N=C/c3cc4ccccc4[nH]3)nc3ccccc3c2=O)cc1`, for which the growth in the experiment on NCI-H23 lung is 58.8%; with NCI-H226 lung, 76.6%; in the experiment on NCI-H322M lung it was 83.7%; in the experiment on HOP-62 NSCLC, 68.7%; with NCI-H460 lung, 30.4%; in the experiment with NCI-H522 lung it was 19.5%. The growth is 84.3% in the experiment on A549/ATCC NSCLC, 78.9% with 786-0 renal and 74.4% in the experiment on COLO 205 colon.

Turning to `COc1cccc(/C=N\Nc2ccc([N+](=O)[O-])cn2)c1O`, the growth with NCI-H23 lung is 38%; with NCI-H226 lung it was 81.5%; in the experiment on NCI-H322M lung it was 32%; in the experiment with HOP-62 NSCLC, 46.4%; in the experiment on NCI-H460 lung, 18%; in the experiment with NCI-H522 lung, 12.7%. Besides, the growth in the experiment with A549/ATCC NSCLC was 57%; in the experiment with 786-0 renal, 64.5%; in the experiment on COLO 205 colon it was 134%.

Turning to `CC(=O)Nc1c(Br)cc2c(c1Br)Cc1cc(Br)ccc1-2`, the growth in the experiment with NCI-H23 lung was 72.8%; in the experiment with NCI-H226 lung, 85%; with NCI-H322M lung, 88.2%; in the experiment on HOP-62 NSCLC, 29.1%; in the experiment with NCI-H460 lung, 38.8%; with NCI-H522 lung, 76%. For the same compound, the growth in the experiment with A549/ATCC NSCLC is 20.8%; with 786-0 renal it was 87%; with COLO 205 colon, 35%.

As for `O=C(CC(=O)c1cccc(Cl)c1)c1cccc(Cl)c1`, the growth in the experiment on NCI-H23 lung is 28.4%; with NCI-H226 lung, 41.5%; in the experiment with NCI-H322M lung it was 47.9%; in the experiment with HOP-62 NSCLC, 22.1%; with NCI-H460 lung, 21.6%; in the experiment with NCI-H522 lung it was 38.5%. Moreover, the growth is 57.7% in the experiment with A549/ATCC NSCLC, 43% with 786-0 renal and 46.9% in the experiment on COLO 205 colon.

On to `Cc1ccc(Nc2cc(Cl)c([N+](=O)[O-])cc2[N+](=O)[O-])cc1`, for which the growth in the experiment on NCI-H23 lung is 63.8%; in the experiment on NCI-H226 lung it was 25.9%; in the experiment with NCI-H322M lung, 86.7%; with HOP-62 NSCLC it was 62.8%; with NCI-H460 lung, 52.7%; in the experiment on NCI-H522 lung, -41.7% (active). The growth with A549/ATCC NSCLC was 76.7%; with 786-0 renal, 23.5%; with COLO 205 colon it was -31.2% (active).

Regarding `O=C(CC(=O)C(F)(F)C(F)(F)C(F)(F)F)c1cc2ccccc2o1`, the growth is 101% with NCI-H23 lung; 99.8% in the experiment with NCI-H226 lung; 106% in the experiment on NCI-H322M lung; 97.5% in the experiment with HOP-62 NSCLC; 110% with NCI-H460 lung; 108% in the experiment with NCI-H522 lung. The growth in the experiment with A549/ATCC NSCLC is 96.1%; in the experiment with 786-0 renal it was 98.4%; in the experiment on COLO 205 colon, 114%.

Take `COC(=O)OC1C(O[C@H]2C[C@H]3[C@@H]4CC=C5C[C@@H](O)CC[C@]5(C)[C@H]4CC[C@]3(C)[C@H]2[C@H](C)C(=O)CCC(C)C)OCC(O)C1OC1OCC(O)C(O)C1OC(=O)c1ccc(OC)cc1` (stereo not given in full): the growth in the experiment with NCI-H23 lung was 27.9%; in the experiment on NCI-H226 lung it was -8.65% (active); in the experiment on NCI-H322M lung, 45.2%; in the experiment with HOP-62 NSCLC, -26.5% (active); with NCI-H460 lung it was -24.2% (active); in the experiment with NCI-H522 lung it was -49.8% (active). The growth with A549/ATCC NSCLC was 1.81% (active); in the experiment with 786-0 renal, -25% (active); with COLO 205 colon it was -52.4% (active).

As to `Cc1ccsc1C(=O)CC(=O)C(F)(F)C(F)(F)C(F)(F)F`, the growth with NCI-H23 lung was 104%; in the experiment on NCI-H226 lung, 93.1%; in the experiment on NCI-H322M lung it was 104%; in the experiment with HOP-62 NSCLC it was 99.4%; in the experiment on NCI-H460 lung, 114%; with NCI-H522 lung, 112%. Moreover, the growth is 99.4% with A549/ATCC NSCLC, 106% with 786-0 renal and 112% in the experiment on COLO 205 colon.

For the compound `CCC1=CC2CN(C1)Cc1c([nH]c3ccccc13)[C@@](C(=O)OC)(c1cc3c(cc1OC)N(C)[C@H]1[C@@](O)(C(=O)OC)[C@H](OC(C)=O)[C@]4(CC)C=CCN5CC[C@]31[C@@H]54)C2` (stereo not given in full), the growth was 3.64% (active) with NCI-H23 lung; -1.33% (active) in the experiment on NCI-H226 lung; 70% with NCI-H322M lung; 19.8% with HOP-62 NSCLC; 3.4% (active) in the experiment on NCI-H460 lung; -4.74% (active) in the experiment on NCI-H522 lung. Also, the growth in the experiment with A549/ATCC NSCLC is 11%; in the experiment with 786-0 renal, -8.81% (active); in the experiment on COLO 205 colon, -75% (active).

For `Cc1cccc(/C=N/n2c(-c3ccc(Cl)cc3)nc3c(Br)cc(Br)cc3c2=O)c1`, the growth is 29.2% in the experiment on NCI-H23 lung; 37.9% with NCI-H226 lung; 53.8% with NCI-H322M lung; 33.8% in the experiment with HOP-62 NSCLC; 29.1% in the experiment with NCI-H460 lung; 38.1% with NCI-H522 lung. The growth in the experiment on A549/ATCC NSCLC is 31.4%; with 786-0 renal, 51.9%; with COLO 205 colon, 46.8%.

In the case of `CCN(CC)CC(=O)Nc1c(C)cc(C(=O)NN)cc1C`, the growth is 94.8% with NCI-H23 lung; 99.7% in the experiment with NCI-H226 lung; 89.1% in the experiment with NCI-H322M lung; 88.5% in the experiment on HOP-62 NSCLC; 105% in the experiment with NCI-H460 lung; 105% in the experiment with NCI-H522 lung. For the same compound, the growth in the experiment with A549/ATCC NSCLC is 106%; with 786-0 renal it was 106%; in the experiment with COLO 205 colon, 95.4%.

With `NC(CCC(=O)NC(CS)C(=O)NCC(=O)O)C(=O)O` (stereo not given), the growth is 108% with NCI-H23 lung; 101% with NCI-H226 lung; 126% in the experiment on NCI-H322M lung; 103% with HOP-62 NSCLC; 106% in the experiment with NCI-H460 lung; 98.3% with NCI-H522 lung. Also, the growth with A549/ATCC NSCLC was 94.2%; in the experiment on 786-0 renal, 109%; with COLO 205 colon, 104%.

Turning to `O=C1OCC2=C1C(c1ccccc1)c1cc3c(cc1N2CCO)CCC3` (stereo not given), the growth with NCI-H23 lung is -0.519% (active); in the experiment with NCI-H226 lung, 27%; in the experiment on NCI-H322M lung it was 34.2%; in the experiment with HOP-62 NSCLC it was 20.9%; with NCI-H460 lung, -37.3% (active); with NCI-H522 lung, -31.4% (active). For the same compound, the results for the growth with A549/ATCC NSCLC, in the experiment on 786-0 renal and with COLO 205 colon were 34.6%, 8.65% (active) and -81.7% (active), respectively.

Take `CCN1C(=O)N(CC)C2C1N=C(SC)N2/N=C/C=C/c1ccccc1OC` (stereo not given): the growth is 21.9% in the experiment on NCI-H23 lung; 34.8% with NCI-H226 lung; 31.7% in the experiment with NCI-H322M lung; 25.2% in the experiment on HOP-62 NSCLC; 6.18% (active) in the experiment with NCI-H460 lung; -32.8% (active) in the experiment on NCI-H522 lung. The growth in the experiment on A549/ATCC NSCLC is 17.7%; in the experiment on 786-0 renal, 14.5%; in the experiment on COLO 205 colon, -48.9% (active).
